According to PMC11006913:
Changes are numbered by the printed parent chain.

Key:
Experiment in all cases: PBM; 200 nM protein, PBS
Conditions in all cases: dsDNA, one strand shown
HOXB9 [1] = target: HOXB9 (Homo sapiens, UniProt P17482 171-250, T197M)
HOXA4 [2] = target: HOXA4 (Homo sapiens, UniProt Q00056 201-287, W262R)
HOXC9 [3] = target: HOXC9 (Homo sapiens, UniProt P31274 178-260, K195R)
HOXA4 [4] = target: HOXA4 (Homo sapiens, UniProt Q00056 201-287, R217L)
HOXB9 [5] = target: HOXB9 (Homo sapiens, UniProt P17482 171-250)
HOXC9 [6] = target: HOXC9 (Homo sapiens, UniProt P31274 178-260)
HOXC9 [7] = target: HOXC9 (Homo sapiens, UniProt P31274 178-260, R193K)
HOXA4 [8] = target: HOXA4 (Homo sapiens, UniProt Q00056 201-287)
HOXB9 [9] = target: HOXB9 (Homo sapiens, UniProt P17482 171-250, R186Q)
HOXC9 [10] = target: HOXC9 (Homo sapiens, UniProt P31274 178-260, R222W)
HOXA4 [11] = target: HOXA4 (Homo sapiens, UniProt Q00056 201-287, W262F)
SIX6 [12] = target: T1, SIX6 (Homo sapiens, UniProt O95475 114-200, L167I)
T1 sequence: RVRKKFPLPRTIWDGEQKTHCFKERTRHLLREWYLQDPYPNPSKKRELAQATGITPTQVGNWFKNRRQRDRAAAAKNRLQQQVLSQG

SIX6 [13] = target: T2, SIX6 (Homo sapiens, UniProt O95475 114-200, L143V)
T2 sequence: T1 sequence with L30V, I54L

SIX6 [14] = target: T3, SIX6 (Homo sapiens, UniProt O95475 114-200, H141N)
T3 sequence: T1 sequence with H28N, I54L

SIX6 [15] = target: T4, SIX6 (Homo sapiens, UniProt O95475 114-200, T165P)
T4 sequence: T1 sequence with T52P, I54L

SIX6 [16] = target: T5, SIX6 (Homo sapiens, UniProt O95475 114-200, L167M)
T5 sequence: T1 sequence with I54M

SIX6 [17] = target: T6, SIX6 (Homo sapiens, UniProt O95475 114-200, L143M)
T6 sequence: T1 sequence with L30M, I54L

SIX6 [18] = target: T7, SIX6 (Homo sapiens, UniProt O95475 114-200, L143I)
T7 sequence: T1 sequence with L30I, I54L

SIX6 [19] = target: T8, SIX6 (Homo sapiens, UniProt O95475 114-200, T165G)
T8 sequence: T1 sequence with T52G, I54L

SIX6 [20] = target: T9, SIX6 (Homo sapiens, UniProt O95475 114-200, T139Q)
T9 sequence: T1 sequence with T26Q, I54L

SIX6 [21] = target: T10, SIX6 (Homo sapiens, UniProt O95475 114-200, T165A)
T10 sequence: T1 sequence with T52A, I54L

SIX6 [22] = target: T11, SIX6 (Homo sapiens, UniProt O95475 114-200, L167V)
T11 sequence: T1 sequence with I54V

SIX6 [23] = target: T12, SIX6 (Homo sapiens, UniProt O95475 114-200)
T12 sequence: T1 sequence with I54L

SIX6 [24] = target: T13, SIX6 (Homo sapiens, UniProt O95475 114-200, T165I)
T13 sequence: T1 sequence with T52I, I54L

HOXB6 [25] = target: HOXB6 (Homo sapiens, UniProt P17509 132-218, K202E)
HOXB6 [26] = target: HOXB6 (Homo sapiens, UniProt P17509 132-218)
HOXB6 (Homo sapiens, UniProt P17509 132-218), sequence (P17509 132-218): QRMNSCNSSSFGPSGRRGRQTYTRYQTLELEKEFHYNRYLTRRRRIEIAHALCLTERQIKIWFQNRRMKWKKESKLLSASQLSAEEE

HOXB9 (Homo sapiens, UniProt P17482 171-250, R186Q), sequence (P17482 171-250 R186Q): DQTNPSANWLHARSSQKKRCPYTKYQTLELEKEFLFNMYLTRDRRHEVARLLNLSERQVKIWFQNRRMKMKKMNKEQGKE
HOXB9 (Homo sapiens, UniProt P17482 171-250), sequence (P17482 171-250): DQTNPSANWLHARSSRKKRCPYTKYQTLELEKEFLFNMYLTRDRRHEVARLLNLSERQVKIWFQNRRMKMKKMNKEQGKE
HOXB9 (Homo sapiens, UniProt P17482 171-250, T197M), sequence (P17482 171-250 T197M): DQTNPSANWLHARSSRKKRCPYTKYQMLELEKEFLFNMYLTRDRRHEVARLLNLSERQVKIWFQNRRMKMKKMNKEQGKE
HOXA4 (Homo sapiens, UniProt Q00056 201-287, W262R), sequence (Q00056 201-287 W262R): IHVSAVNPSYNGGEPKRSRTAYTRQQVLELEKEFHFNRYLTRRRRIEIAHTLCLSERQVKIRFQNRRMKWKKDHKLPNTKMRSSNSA
HOXC9 (Homo sapiens, UniProt P31274 178-260, R193K), sequence (P31274 178-260 R193K): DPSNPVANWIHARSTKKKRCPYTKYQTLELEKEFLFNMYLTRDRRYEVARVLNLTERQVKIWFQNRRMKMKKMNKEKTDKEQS
HOXC9 (Homo sapiens, UniProt P31274 178-260), sequence (P31274 178-260): as the sequence (P31274 178-260 R193K) above, with K16R counted along it
HOXC9 (Homo sapiens, UniProt P31274 178-260, R222W), sequence (P31274 178-260 R222W): as the sequence (P31274 178-260 R193K) above, with K16R, R45W counted along it
HOXC9 (Homo sapiens, UniProt P31274 178-260, K195R), sequence (P31274 178-260 K195R): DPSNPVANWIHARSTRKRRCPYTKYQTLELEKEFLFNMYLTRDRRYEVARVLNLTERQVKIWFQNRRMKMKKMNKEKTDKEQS
HOXA4 (Homo sapiens, UniProt Q00056 201-287), sequence (Q00056 201-287): as the sequence (Q00056 201-287 W262R) above, with R62W counted along it
HOXA4 (Homo sapiens, UniProt Q00056 201-287, R217L), sequence (Q00056 201-287 R217L): as the sequence (Q00056 201-287 W262R) above, with R17L, R62W counted along it
HOXA4 (Homo sapiens, UniProt Q00056 201-287, W262F), sequence (Q00056 201-287 W262F): as the sequence (Q00056 201-287 W262R) above, with R62F counted along it
HOXB6 (Homo sapiens, UniProt P17509 132-218, K202E), sequence (P17509 132-218 K202E): as the sequence (P17509 132-218) above, with K71E counted along it

CCCGGTTC
binding signal (HOXB9 [1]): 8.56 upbm affinity estimate (log intensity, higher = more binding, comparable within an allelic series) | binding signal (HOXA4 [2]): 9.88 upbm affinity estimate (log intensity, higher = more binding, comparable within an allelic series) | binding signal (HOXC9 [3]): 9.5 upbm affinity estimate (log intensity, higher = more binding, comparable within an allelic series) | binding signal (HOXA4 [4]): 9.82 upbm affinity estimate (log intensity, higher = more binding, comparable within an allelic series) | binding signal (HOXB9 [5]): 8.35 upbm affinity estimate (log intensity, higher = more binding, comparable within an allelic series) | binding signal (HOXC9 [6]): 9.62 upbm affinity estimate (log intensity, higher = more binding, comparable within an allelic series) | binding signal (HOXC9 [7]): 9.59 upbm affinity estimate (log intensity, higher = more binding, comparable within an allelic series) | binding signal (HOXA4 [8]): 9.74 upbm affinity estimate (log intensity, higher = more binding, comparable within an allelic series) | binding signal (HOXB9 [9]): 8.47 upbm affinity estimate (log intensity, higher = more binding, comparable within an allelic series) | binding signal (HOXC9 [10]): 9.68 upbm affinity estimate (log intensity, higher = more binding, comparable within an allelic series) | binding signal (HOXA4 [11]): 9.9 upbm affinity estimate (log intensity, higher = more binding, comparable within an allelic series)

CAGCTGCG
binding signal (HOXB9 [1]): 8.53 upbm affinity estimate (log intensity, higher = more binding, comparable within an allelic series) | binding signal (SIX6 [12]): 9.16 upbm affinity estimate (log intensity, higher = more binding, comparable within an allelic series) | binding signal (SIX6 [13]): 9.03 upbm affinity estimate (log intensity, higher = more binding, comparable within an allelic series) | binding signal (SIX6 [14]): 9.09 upbm affinity estimate (log intensity, higher = more binding, comparable within an allelic series) | binding signal (SIX6 [15]): 9 upbm affinity estimate (log intensity, higher = more binding, comparable within an allelic series) | binding signal (SIX6 [16]): 9.04 upbm affinity estimate (log intensity, higher = more binding, comparable within an allelic series) | binding signal (SIX6 [17]): 9.22 upbm affinity estimate (log intensity, higher = more binding, comparable within an allelic series) | binding signal (SIX6 [18]): 9.01 upbm affinity estimate (log intensity, higher = more binding, comparable within an allelic series) | binding signal (SIX6 [19]): 9.19 upbm affinity estimate (log intensity, higher = more binding, comparable within an allelic series) | binding signal (HOXB9 [5]): 8.16 upbm affinity estimate (log intensity, higher = more binding, comparable within an allelic series) | binding signal (SIX6 [20]): 9.25 upbm affinity estimate (log intensity, higher = more binding, comparable within an allelic series) | binding signal (SIX6 [21]): 9.08 upbm affinity estimate (log intensity, higher = more binding, comparable within an allelic series) | binding signal (SIX6 [22]): 9.05 upbm affinity estimate (log intensity, higher = more binding, comparable within an allelic series) | binding signal (SIX6 [23]): 9.08 upbm affinity estimate (log intensity, higher = more binding, comparable within an allelic series) | binding signal (SIX6 [24]): 9.09 upbm affinity estimate (log intensity, higher = more binding, comparable within an allelic series) | binding signal (HOXB9 [9]): 8.31 upbm affinity estimate (log intensity, higher = more binding, comparable within an allelic series)

GGGATCCC
binding signal (HOXB9 [1]): 8.56 upbm affinity estimate (log intensity, higher = more binding, comparable within an allelic series) | binding signal (HOXA4 [2]): 9.85 upbm affinity estimate (log intensity, higher = more binding, comparable within an allelic series) | binding signal (HOXC9 [3]): 9.54 upbm affinity estimate (log intensity, higher = more binding, comparable within an allelic series) | binding signal (HOXB6 [25]): 9.02 upbm affinity estimate (log intensity, higher = more binding, comparable within an allelic series) | binding signal (HOXA4 [4]): 9.68 upbm affinity estimate (log intensity, higher = more binding, comparable within an allelic series) | binding signal (HOXB9 [5]): 8.21 upbm affinity estimate (log intensity, higher = more binding, comparable within an allelic series) | binding signal (HOXC9 [6]): 9.51 upbm affinity estimate (log intensity, higher = more binding, comparable within an allelic series) | binding signal (HOXC9 [7]): 9.56 upbm affinity estimate (log intensity, higher = more binding, comparable within an allelic series) | binding signal (HOXA4 [8]): 9.71 upbm affinity estimate (log intensity, higher = more binding, comparable within an allelic series) | binding signal (HOXB9 [9]): 8.25 upbm affinity estimate (log intensity, higher = more binding, comparable within an allelic series) | binding signal (HOXC9 [10]): 9.68 upbm affinity estimate (log intensity, higher = more binding, comparable within an allelic series) | binding signal (HOXA4 [11]): 9.89 upbm affinity estimate (log intensity, higher = more binding, comparable within an allelic series) | binding signal (HOXB6 [26]): 9.02 upbm affinity estimate (log intensity, higher = more binding, comparable within an allelic series)
